Reference: PubChem BioAssay (Tox21)
Inconclusive results are not listed. Unmarked numbers belong to inactive results. Calls of active or inactive are those of the source. Calls follow the shape of the dose curve; as a rule, active = well fitted activation curve with a large enough effect in the signal ratio in the repeat runs, with a control signal flat (not every such curve was filed as active); inconclusive = weak or mixed curves; inactive = flat fitted curve, though single readings scatter; the % refers to the signal ratio.
% is scaled to controls: 0 for no effect and ±100 for the full control effect; potency is read from the fitted curve at half-maximal effect.

Assay: qHTS assay for small molecule activators of the heat shock response signaling pathway (AID 743210)
Conditions: HeLa HSE-bla reporter, beta-lactamase ratio, 5 h; series mostly up to 62.6 µM; activation: at the top concentration
From the text: U.S. Tox21 Program National Center for Advancing Translational Sciences [NCATS] NIH Chemical Genomics Center [NCGC] U.S. Environmental Protection Agency [EPA] National Institutes of Environmental Health Sciences [NIEHS] National Toxicology Program [NTP] U.S. Food and Drug Administration [FDA] Tox21 Assay Overview: Various chemicals, environmental and physiological stress conditions may lead to the activation of heat shock response/ unfolded protein response (HSR/UPR). There are three heat shock transcription factors (HSFs) (HSF-1, -2, and -4) mediating transcriptional regulation of the human HSR. To identify the compounds that activate HSR signaling, HSE-bla HeLa cell line (Invitrogen, Carlsbad, CA, USA) containing a beta-lactamase reporter gene under the control of the heat shock response elements was used to screen the Tox21 10K compound library.
Tox21 Assay Protocol Summary: The CellSensor HSE-bla HeLa cells (Invitrogen, Carlsbad, CA, USA) were dispensed at 1500 cells/6uL/well into 1536-well black wall/clear bottom plates using a Multidrop combi (Thermo Fisher Scientific, Waltham, MA) dispenser. After the assay plates were incubated at 37 C and 5% CO2 overnight, 23 nL of compounds dissolved in DMSO, positive controls or DMSO only was transferred to the assay plate by a Pintool station (Kalypsys, San Diego, CA). The plates were incubated at 37 C for 5 h. After 1 uL of LiveBLAzerTM B/G FRET substrate was added using a Flying Reagent Dispenser (Beckman Coulter, Indianapolis, IN, USA), the plates were incubated at room temperature for 2.5 h, and fluorescence intensity was measured by an Envision plate reader (PerkinElmer, Shelton, CT).
With `ON=C1CCCC1` the “activation” value was -0.273% [at 81.1 µM].
With `Cc1ccc(O)c(C(C)(C)C)c1` the “activation” value was 5.01%.
In the case of `CN(C)CCCOC1(Cc2ccccc2)CCCCCC1`, the “activation” value was -0.432%.
For `O=C(OCC1CO1)C1CCCCC1C(=O)OCC1CO1` (stereo not given), the “activation” value was 3.34%.
With `O=C(c1ccc(F)cc1)C1CCN(CCn2c(=O)[nH]c3ccccc3c2=O)CC1` the “activation” value was -0.409%.
With `Oc1ccc(N=Nc2ccccc2)cc1` the “activation” value was -0.998% [at 81.1 µM].
With `CCN(C(=O)N(CC)c1ccccc1)c1ccccc1` the “activation” value was 0.546%.
With `OCCN1CCN(CC/C=C2/c3ccccc3Sc3ccc(C(F)(F)F)cc32)CC1` the “activation” value was 1.83%.
With `CCC(N)(CO)CO` the “activation” value was -1.08% [at 81.1 µM].
With `CNC(=O)c1ccccc1` the “activation” value was -0.0744%.
With `C/C=C1/C(=O)C[C@H]2[C@@H]3CCC4=CC(=O)CC[C@]4(C)[C@H]3CC[C@]12C` the Potency was 28.5 µM (active).
In the case of `COC(=O)c1cc(Cl)ccc1OC`, the “activation” value was 1%.
With `O=C1c2c(O)ccc(Nc3ccc(CCO)cc3)c2C(=O)c2c([N+](=O)[O-])ccc(O)c21` the “activation” value was 3.11%.
In the case of `Cc1cc(N)c(S(=O)(=O)O)cc1Cl`, the “activation” value was -1.29% [at 81.1 µM].
With `NNC(=O)c1cccc(C(=O)NN)c1` the “activation” value was -0.0781%.
In the case of `Nc1ccccc1O`, the “activation” value was 0.0852%.
In the case of `CC(=O)S[C@@H]1CC2=CC(=O)CC[C@]2(C)[C@H]2CC[C@@]3(C)[C@@H](CC[C@@]34CCC(=O)O4)[C@H]12`, the “activation” value was -1.69%.
For `Nc1c(Cl)cc(Cl)cc1Cl`, the “activation” value was 1.43%.
For `Cc1ccc(-n2nc(C(C)(C)C)cc2NC(=O)Nc2ccc(OCCN3CCOCC3)c3ccccc23)cc1`, the “activation” value was -0.22%.
With `CN1CCN(CCC(=O)N2c3ccccc3Sc3ccc(C(F)(F)F)cc32)CC1` the “activation” value was 2.98%.
In the case of `CC(NN)c1ccccc1` (stereo not given), the “activation” value was 0.911% [at 29.1 µM].
For `NC(=O)NS(=O)(=O)c1ccc(N)cc1`, the “activation” value was -0.753%.
With `C[C@@H]1C[C@H]2[C@@H]3CCC4=CC(=O)C=C[C@]4(C)[C@@]3(Cl)[C@@H](O)C[C@]2(C)[C@@]1(OC(=O)c1ccco1)C(=O)CCl` the Potency was 31.6 µM (active).
In the case of `N#CC1(c2ccc(F)cc2)CCC(=O)CC1`, the “activation” value was -0.728%.
With `CCN(CC)CCNC(=O)c1c(C)[nH]c(/C=C2\C(=O)Nc3ccc(F)cc32)c1C` the “activation” value was -0.725%.
In the case of `O=C(O)c1ccc(Cl)c(Cl)c1`, the “activation” value was -0.37%.
With `C=C(C)C(=O)OCC[N+](C)(C)C` the “activation” value was -1.61%.
In the case of `Fc1ccc([C@@H]2CCNC[C@H]2COc2ccc3c(c2)OCO3)cc1`, the “activation” value was 5.5%.
With `O=[N+]([O-])c1ccccc1Nc1ccccc1` the “activation” value was -3.44%.
With `CCCCN(CCCC)C(=O)N(CCCC)CCCC` the “activation” value was 2.7%.
With `Cc1cccc(CN2CCN(C(c3ccccc3)c3ccc(Cl)cc3)CC2)c1` (stereo not given) the “activation” value was 1.17%.
With `CSc1cnc(C)cn1` the “activation” value was 0.11% [at 81.1 µM].
For `O=c1cc(-c2ccc(O)cc2)oc2cc(O)cc(O)c12`, the “activation” value was -0.755% [at 81.1 µM].
In the case of `CNCc1cc(F)ccc1Oc1ccc(Cl)c(Cl)c1`, the “activation” value was 5.87%.
For `CSc1ccc(C(=O)c2[nH]c(=O)[nH]c2C)cc1`, the “activation” value was -0.303%.
In the case of `Clc1ccc2nsnc2c1NC1=NCCN1`, the “activation” value was -0.324%.
With `Cc1cccc(S(=O)(=O)O)c1C` the “activation” value was -0.0572%.
In the case of `CC1=NC(C)OC1C` (stereo not given), the “activation” value was 2.09%.
In the case of `C[n+]1ccn(Cc2ccccc2)c1`, the “activation” value was -0.199%.
With `CC(C)(C)c1ccc(C(=O)O)cc1` the “activation” value was -1.43%.
